The results in this text go back to PubChem BioAssay (Tox21).

In experiment [1] the target is Peroxisome proliferator-activated receptor delta (Homo sapiens) (UniProt Q03181). As to the kind of experiment: qHTS assay to identify small molecule agonists of the peroxisome proliferator-activated receptor delta (PPARd) signaling pathway (AID 743212). The method, boiled down: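 HEK293H UAS-bla reporter cells, human PPARd system; compounds delivered in DMSO after 5 h plating, then at 37 C. Beta-lactamase FRET read, 2 h RT substrate step.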
A general note: Quantitative high-throughput screening tests each substance at several concentrations.

The target is the same in experiment [2]. The experiment can be described thus: qHTS assay to identify small molecule antagonists of the peroxisome proliferator-activated receptor delta (PPARd) signaling pathway (AID 743215; active = well fitted inhibition curve with a large enough effect in the signal ratio in the repeat runs, not every such curve was filed as active; the % refers to the signal ratio;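 note: cells stimulated with agonist L165041 at 300 nM final during compound exposure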; note: potency is the fitted concentration of half-maximal effect). The method, boiled down:
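Inhibition of L165041-driven (300 nM final) PPARd signaling is scored in HEK293H UAS-bla cells. Exposure lasts 17 h at 37 C; beta-lactamase activity is then read by FRET substrate fluorescence after 2 h at room temperature.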

Experiment [3] has as its target Bile acid receptor (Homo sapiens) (UniProt Q96RI1). As to the kind of experiment: qHTS assay to identify small molecule antagonists of the farnesoid-X-receptor (FXR) signaling pathway (AID 743217; active = well fitted inhibition curve with a large enough effect in the signal ratio in the repeat runs, not every such curve was filed as active; the % refers to the signal ratio). The method, boiled down: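 Antagonist mode against 50 uM (final) chenodeoxycholic acid stimulation in FXR-bla HEK 293T cells, 16 h at 37 °C. Inhibition detected as reduced beta-lactamase activity via LiveBLAzer B/G FRET fluorescence after 2 h at room temperature.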

The nature of experiment [4]: qHTS assay to identify small molecule agonists of the farnesoid-X-receptor (FXR) signaling pathway - cell viability counter screen (AID 743218; active = well fitted curve in the direction sought with a large enough effect in the repeat runs; an effect the other way counts as inactive or inconclusive; note: nearly all actives have a fitted effect of over 45% in size). The method, boiled down: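 Cytotoxicity counter-screen run in parallel, same wells: FXR-UAS-bla HEK 293T cells dosed 16 h at 37 C, viability read by CellTiter-Glo luminescence after 30 min at room temperature.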
Experiment [5] has as its target Bile acid receptor (Homo sapiens) (UniProt Q96RI1). The experiment can be described thus: qHTS assay to identify small molecule agonists of the farnesoid-X-receptor (FXR) signaling pathway (AID 743220; active = well fitted activation curve with a large enough effect in the signal ratio in the repeat runs, not every such curve was filed as active; the % refers to the signal ratio). An outline of the steps:
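Beta-lactamase reporter under UAS control in GeneBLAzer FXR HEK 293T cells (5000/well) measured with LiveBLAzer FRET substrate after 2 h at room temperature. Compound exposure lasted 16 h at 37C.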

Experiment [6] deals with Vitamin D3 receptor (Homo sapiens) (UniProt P11473). As to the kind of experiment: qHTS assay to identify small molecule agonists of the vitamin D receptor (VDR) signaling pathway (AID 743222). An outline of the steps:
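Quantitative HTS agonist-mode screen: compounds in DMSO were pin-transferred onto VDR-bla cells and incubated 16 h at 37C, 5% CO2. Reporter activity was detected with LiveBLAzer B/G FRET substrate after 2 h at room temperature.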

The target is the same in experiment [7]. As to the kind of experiment: qHTS assay to identify small molecule antagonists of the vitamin D receptor (VDR) signaling pathway (AID 743223; active = well fitted inhibition curve with a large enough effect in the signal ratio in the repeat runs, not every such curve was filed as active; the % refers to the signal ratio). An outline of the steps:
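VDR-bla cells were plated, incubated 4 h at 37C, then given compound and 1alpha,25-dihydroxyvitamin D3 (3 nM final). After 16 h at 37C, LiveBLAzer B/G FRET substrate was added for 2 h at room temperature and fluorescence read.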

The nature of experiment [8]: qHTS assay to identify small molecule agonists of the NFkB signaling pathway - cell viability counter screen (AID 1159515). Note: series mostly up to about 61 µM; nearly all actives have a fitted effect of over 55% in size. An outline of the steps: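 Multiplexed viability readout: after the 5 hr compound exposure and 1.5 hr FRET substrate step, CellTiter-Glo reagent went into the same NFkB-bla ME-180 wells; ATP luminescence was measured after 30 min at room temperature.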

Experiment [9] is described as follows: qHTS assay to identify small molecule agonists of the endoplasmic reticulum stress response signaling pathway (AID 1159516; active = well fitted activation curve with a large enough effect in the signal ratio in the repeat runs, not every such curve was filed as active; the % refers to the signal ratio). An outline of the steps: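 Tox21 10K library screened in quantitative HTS format on ESRE-bla HeLa cells, a beta-lactamase reporter under ER stress response element control; 5 hr treatment, FRET read.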
Experiment [10] in a line: qHTS assay to identify small molecule antagonists of the retinoid-related orphan receptor gamma (ROR-gamma) signaling pathway - cell viability counter screen (AID 1159520; active = well fitted curve in the direction sought with a large enough effect in the repeat runs; an effect the other way counts as inactive or inconclusive; note: nearly all actives have a fitted effect of over 50% in size; note: potency is the fitted concentration of half-maximal effect). The method, boiled down: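 Cytotoxicity was read from cellular ATP (CellTiter-Glo luminescence) after 16 hr at 37 C with 1 uM doxycycline induction. The inducer was added 2 hr after compound transfer to Tet-on ROR gamma CHO cells.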

Experiment [11] addresses Nuclear receptor ROR-gamma (Homo sapiens) (UniProt P51449). The experiment can be described thus: qHTS assay to identify small molecule antagonists of the retinoid-related orphan receptor gamma (ROR-gamma) signaling pathway (AID 1159521; active = well fitted curve in the direction sought with a large enough effect in the repeat runs; an effect the other way counts as inactive or inconclusive; note: nearly all actives have a fitted effect of over 50% in size; note: potency is the fitted concentration of half-maximal effect). An outline of the steps: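 Tet-on RORγ CHO cells carrying a ROR response element–luciferase reporter were pretreated with compounds for 2 h, then induced with 1 uM (final) doxycycline hyclate for 16 h at 37 C. Antagonism was read as decreased ONE-Glo luminescence.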

The nature of experiment [12]: qHTS assay to identify small molecule agonists of the AP-1 signaling pathway - cell viability counter screen (AID 1159525). Note: nearly all actives have a fitted effect of over 55% in size. An outline of the steps:
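Luminescent ATP readout (Cell Titer Glo, 30 min RT), normalised to DMSO and tetra n-octyl ammonium bromide controls. Cells were ME-180 AP-1-bla in 0.5% dialyzed FBS Opti-MEM, with a 5 h, 37 °C compound exposure.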

Experiment [13] can be described thus: qHTS assay to identify small molecule agonists of the AP-1 signaling pathway (AID 1159526).
For experiment [14], the target named is Retinoic acid receptor RXR-alpha (Homo sapiens) (UniProt P19793). As to the kind of experiment: qHTS assay to identify small molecule agonists of the RXR signaling pathway (AID 1159527). Note: nearly all actives have a fitted effect of over 35% in size. Note: potency is the fitted concentration of half-maximal effect. An outline of the steps:
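GeneBLAzer RXR-alpha-UAS-bla HEK 293T cells in medium with 2% charcoal-stripped FBS, pre-incubated 5 hr at 37 C, then exposed to compounds 16 hr. Beta-lactamase reporter read by FRET substrate, 2 hr room temperature, 460/530 nm emission.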

Experiment [15] can be described thus: qHTS assay to identify small molecule agonists of the peroxisome proliferator-activated receptor delta (PPARd) signaling pathway - cell viability counter screen (AID 743211; active = well fitted curve in the direction sought with a large enough effect in the repeat runs; an effect the other way counts as inactive or inconclusive; note: nearly all actives have a fitted effect of over 55% in size). An outline of the steps: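 PPARd-bla HEK293H cells (UAS-beta-lactamase reporter) were treated with compounds for 17 h at 37 C. Viability was then read in the same wells by CellTiter-Glo luminescence after 30 min at room temperature.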

Experiment [16] can be described thus: qHTS assay to identify small molecule antagonists of the peroxisome proliferator-activated receptor delta (PPARd) signaling pathway - cell viability counter screen (AID 743213; active = well fitted curve in the direction sought with a large enough effect in the repeat runs; an effect the other way counts as inactive or inconclusive; note: nearly all actives have a fitted effect of over 50% in size). The method, boiled down: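 HEK293H PPARd UAS-bla cells, 5 h pre-incubation, compound + L165041 300 nM final, 17 h 37 C; B/G FRET substrate 2 h RT; then CellTiter-Glo 30 min RT, luminescence.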

The nature of experiment [17]: qHTS assay to identify small molecule antagonists of the farnesoid-X-receptor (FXR) signaling pathway - cell viability counter screen (AID 743221; active = well fitted cell-killing curve with a large enough effect in the repeat runs, not every such curve was filed as active; note: nearly all actives have a fitted effect of over 50% in size). An outline of the steps: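 FXR-UAS-bla HEK 293T cells were treated with test compounds plus chenodeoxycholic acid (50 uM final) for 16 h at 37 C. Cell viability in the same wells was then read as CellTiter-Glo luminescence after 30 min at room temperature.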

Experiment [18] can be described thus: qHTS assay to identify small molecule agonists of the vitamin D receptor (VDR) signaling pathway - cell viability counter screen (AID 743224; active = well fitted curve in the direction sought with a large enough effect in the repeat runs; an effect the other way counts as inactive or inconclusive). An outline of the steps: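 Viability is measured in the same wells as the VDR-bla reporter assay: after 16 h compound treatment and 2 h substrate loading, CellTiter-Glo is added and luminescence read 30 min later.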

Experiment [19] is described as follows: qHTS assay to identify small molecule antagonists of the vitamin D receptor (VDR) signaling pathway - cell viability counter screen (AID 743225; active = well fitted curve in the direction sought with a large enough effect in the repeat runs; an effect the other way counts as inactive or inconclusive; note: nearly all actives have a fitted effect of over 50% in size). An outline of the steps:
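VDR-bla HEK 293T cells, 4 h pre-incubation at 37C, then compound plus 1-alpha,25-dihydroxyvitamin D3 (3 nM final) for 16 h. After the beta-lactamase FRET read, CellTiter-Glo was added to the same wells; luminescence after 30 min at room temperature.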

The nature of experiment [20]: qHTS assay to identify small molecule agonists of the endoplasmic reticulum stress response signaling pathway - cell viability counter screen (AID 1159517). Note: nearly all actives have a fitted effect of over 50% in size. Note: potency is the fitted concentration of half-maximal effect. An outline of the steps: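 Cells, HeLa ESRE-bla; density, 1,500/well; dosing, 5 hr at 37 C, 5% CO2; readout, CellTiter-Glo luminescence after 30 min RT.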

Inconclusive results are not listed. Active and inactive are the calls of the source. Unless noted, calls come from the whole dose curve.

Chain of Peroxisome proliferator-activated receptor delta (Homo sapiens) (Q03181 whole entry, looked up): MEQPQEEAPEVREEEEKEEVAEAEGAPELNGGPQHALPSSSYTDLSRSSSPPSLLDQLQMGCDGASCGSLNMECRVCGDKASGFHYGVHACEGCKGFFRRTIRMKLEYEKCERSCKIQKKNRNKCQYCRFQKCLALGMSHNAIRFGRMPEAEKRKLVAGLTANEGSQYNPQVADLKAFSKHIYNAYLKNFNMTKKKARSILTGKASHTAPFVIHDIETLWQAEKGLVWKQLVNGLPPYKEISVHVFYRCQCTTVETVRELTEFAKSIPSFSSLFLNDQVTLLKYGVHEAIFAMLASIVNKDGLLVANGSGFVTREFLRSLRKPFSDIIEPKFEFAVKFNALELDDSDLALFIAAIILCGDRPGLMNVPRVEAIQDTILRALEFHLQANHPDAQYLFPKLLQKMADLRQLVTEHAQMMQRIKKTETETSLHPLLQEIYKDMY
Chain of Vitamin D3 receptor (Homo sapiens) (P11473 whole entry, looked up): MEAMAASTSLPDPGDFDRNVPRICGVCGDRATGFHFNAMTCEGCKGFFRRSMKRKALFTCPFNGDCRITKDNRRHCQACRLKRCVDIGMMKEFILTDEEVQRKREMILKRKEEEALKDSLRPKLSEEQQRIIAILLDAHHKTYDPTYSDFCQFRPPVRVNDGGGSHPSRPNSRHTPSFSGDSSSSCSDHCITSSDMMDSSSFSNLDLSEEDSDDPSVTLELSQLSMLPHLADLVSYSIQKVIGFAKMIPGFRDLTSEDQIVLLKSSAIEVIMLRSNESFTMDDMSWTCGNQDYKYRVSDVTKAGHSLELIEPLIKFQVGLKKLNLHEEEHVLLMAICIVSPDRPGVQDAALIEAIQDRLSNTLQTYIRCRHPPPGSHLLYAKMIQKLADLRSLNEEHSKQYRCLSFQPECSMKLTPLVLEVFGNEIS
Chain of Bile acid receptor (Homo sapiens) (Q96RI1 whole entry, looked up): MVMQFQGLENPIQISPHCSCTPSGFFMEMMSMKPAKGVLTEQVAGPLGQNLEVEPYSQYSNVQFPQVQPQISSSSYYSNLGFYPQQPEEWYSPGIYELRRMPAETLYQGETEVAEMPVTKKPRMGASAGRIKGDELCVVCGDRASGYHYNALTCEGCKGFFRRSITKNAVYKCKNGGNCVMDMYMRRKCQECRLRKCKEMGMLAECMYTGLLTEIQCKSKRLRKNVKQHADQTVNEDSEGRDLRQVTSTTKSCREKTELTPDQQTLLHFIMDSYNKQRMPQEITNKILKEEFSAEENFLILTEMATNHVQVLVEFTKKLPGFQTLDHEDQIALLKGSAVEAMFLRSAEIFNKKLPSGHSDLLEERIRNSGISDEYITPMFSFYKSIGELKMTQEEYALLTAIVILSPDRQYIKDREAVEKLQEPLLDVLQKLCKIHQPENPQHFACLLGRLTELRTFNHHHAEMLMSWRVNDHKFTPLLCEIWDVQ
Chain of Retinoic acid receptor RXR-alpha (Homo sapiens) (P19793 whole entry, looked up): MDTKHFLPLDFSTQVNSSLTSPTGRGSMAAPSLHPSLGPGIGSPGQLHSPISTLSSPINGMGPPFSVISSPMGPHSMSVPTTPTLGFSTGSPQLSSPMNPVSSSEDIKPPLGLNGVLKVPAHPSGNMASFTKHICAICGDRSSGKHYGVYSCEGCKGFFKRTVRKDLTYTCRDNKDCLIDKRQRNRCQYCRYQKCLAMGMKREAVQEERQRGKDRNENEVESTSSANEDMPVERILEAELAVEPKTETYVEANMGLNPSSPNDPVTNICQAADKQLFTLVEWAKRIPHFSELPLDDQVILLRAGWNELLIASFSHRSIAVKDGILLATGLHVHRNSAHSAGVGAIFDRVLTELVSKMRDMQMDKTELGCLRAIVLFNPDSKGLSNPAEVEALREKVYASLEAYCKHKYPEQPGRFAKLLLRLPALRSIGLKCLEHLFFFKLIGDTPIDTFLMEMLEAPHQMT

Regarding `CCOC(=O)Cc1ccccc1`, the Potency entry in experiment [1], in experiment [2], in experiment [3], in experiment [4], in experiment [5] and in experiment [6] was “inactive” in each case. In addition, the Potency result in experiment [7], in [8], in experiment [9], in [10], in experiment [11] and in [12] was “inactive” each time. Further, the Potency result in experiment [13] and in experiment [14] was “inactive” throughout.

On to `CN/C(=N\[N+](=O)[O-])NCc1cnc(Cl)s1`, for which the Potency result in experiment [15], in experiment [16], in [17], in experiment [6], in experiment [7] and in experiment [18] was “inactive” in each case. Moreover, the Potency result in experiment [19], in experiment [8], in experiment [9], in experiment [10], in experiment [11] and in experiment [12] was “inactive” in each case. Besides, the Potency entry in [13] and in [14] was “inactive” each time.

Regarding `Cc1c([N+](=O)[O-])c(C)c([N+](=O)[O-])c(C(C)(C)C)c1[N+](=O)[O-]`, the Potency entry in experiment [15], in experiment [1], in [16], in [2], in experiment [6] and in experiment [7] was “inactive” each time. The Potency entry in experiment [18], in [8], in experiment [9], in experiment [10], in experiment [12] and in experiment [13] was “inactive” in each case. For the same compound, the Potency in experiment [14] is 12.3 µM (active).

As for `C=CC(=C)C`, the Potency entry in [15], in [1], in experiment [2], in experiment [3], in experiment [4] and in [5] was “inactive” in each case. In addition, the Potency entry in experiment [17], in experiment [6], in experiment [7], in experiment [18], in experiment [8] and in [9] was “inactive” each time. Moreover, the Potency result in [10], in experiment [11], in experiment [13] and in experiment [14] was “inactive” in each case.

Turning to `CC(Cc1ccc2c(c1)OCO2)NO` (centres undefined), the Potency result in [1], in experiment [2], in [3], in [4], in [5] and in experiment [17] was “inactive” throughout. The Potency result in experiment [6], in experiment [7], in experiment [18], in experiment [8], in experiment [9] and in [10] was “inactive” each time. Moreover, the Potency entry in experiment [13] and in [14] was “inactive” each time.

On to `O=Cc1ccccc1`, for which the Potency result in experiment [15], in experiment [1], in experiment [2], in experiment [3], in experiment [4] and in experiment [5] was “inactive” in each case. In addition, the Potency result in experiment [17], in [7], in [8], in [9], in experiment [10] and in [11] was “inactive” in each case. Besides, the Potency result in [13] and in [14] was “inactive” each time.

`O=C(NC(=O)c1ccccc1Cl)Nc1ccc(OC(F)(F)F)cc1`: the Potency entry in [15], in experiment [1], in experiment [16], in experiment [2], in [4] and in [5] was “inactive” throughout. Also, the Potency result in experiment [17], in experiment [6], in experiment [7], in [18], in experiment [19] and in experiment [8] was “inactive” in each case. Also, the Potency entry in experiment [20], in experiment [10], in experiment [11], in experiment [12], in experiment [13] and in [14] was “inactive” in each case.

Regarding `O=[N+]([O-])C(Br)Br`, the Potency entry in experiment [15], in experiment [1], in experiment [16], in experiment [2], in experiment [4] and in experiment [6] was “inactive” each time. The Potency result in experiment [18], in experiment [19], in experiment [8], in experiment [11], in experiment [12] and in experiment [13] was “inactive” each time. Moreover, the Potency result in experiment [14] was “inactive”. Besides, the Potency in experiment [20] was 55 µM (active); in experiment [10], 21.7 µM (active).

With `O.O.O.O=C([O-])[C@H]([O-])[C@@H]([O-])C(=O)[O-].O=C([O-])[C@H]([O-])[C@@H]([O-])C(=O)[O-].[K+].[K+].[Sb+3].[Sb+3]`, the Potency in experiment [2] is 12.4 µM (active); in [11], 1.94 µM (active). In addition, the Potency entry in experiment [4], in [5], in [17], in experiment [18], in [19] and in experiment [8] was “inactive” in each case. In experiment [9], the Potency entry is “inactive”.

Consider `Brc1ccc(Oc2ccc(Br)cc2Br)c(Br)c1`, for which the Potency result in experiment [16], in experiment [5], in experiment [17], in [6], in [19] and in experiment [8] was “inactive” in each case. Further, the Potency result in [20], in experiment [10], in experiment [11], in experiment [12], in [13] and in [14] was “inactive” each time.
